High-throughput results (PubChem BioAssay)
APEX1 inh = inhibitors of human APE1 endonuclease; recombinant APE1, TAMRA/BHQ-2 abasic DNA cleavage fluorescence; P27695; Potency, µM (titrated, usually from 65.8 µM), for the others: top-dose activity change, negative = inhibition, actives largely listed as inhibitors; 0.35% of 350,000 active;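 also: plate controls were vehicle for no effect and reference inhibitor for full effect; nearly all actives have a fitted effect of over 55% in size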
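Measures dequenching upon AP-site incision of a 5'-TAMRA/3'-BHQ-2 THF-containing duplex, 50 nM; human APE1 0.75 nM after 15 min room-temperature exposure to compound; kinetic three-point read at one-minute spacing.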
Pol eta inh = blocks human DNA polymerase eta activity | Q9Y253 | recombinant Pol eta, fluorescent DNA replication assay | Potency, µM (titrated, usually from 114 µM), inactives show at the highest dose activity change, negative = inhibition, most hits filed as inhibitors | 1.2% of 390,000 active | AID 588591; also: % is scaled to controls: 0 for no effect and ±100 for the full control effect
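Fluorescent replication assay: 50 nM final substrate added after a 15 min room-temperature compound preincubation with 10 nM enzyme. Signal taken at 0 min and again at 10 min.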
POLB inh = inhibitors of human DNA polymerase beta; P06746; Pol beta primer extension/strand displacement, fluorescence kinetic; Potency, µM (series often up to 114 µM), without a hit: at the highest dose activity change, negative = inhibition, most hits filed as inhibitors; 1.3% of 340,000 active; AID 485314; also: % is scaled to controls: 0 for no effect and ±100 for the full control effect
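Enzyme-only controls used 10 nM Pol beta; buffer lacking enzyme served as negative control. Compound preincubated 15 min, then 50 nM substrate added; 0 and 10 min reads at room temperature.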
GLS inhibitor = inhibitors of human glutaminase (GLS). AID 624170. GLS enzymatic activity, qHTS titration. 0.21% of 410,000 active. Potency, µM (highest dose often 45.5 µM), inactives show at the highest dose activity change, negative = inhibition, hits mostly inhibitors; also: % is scaled to controls: 0 for no effect and ±100 for the full control effect
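Two-point fluorescence kinetic (t0, 30 min RT) for hKGA; glutamate detected via glutamate oxidase–HRP–Amplex Red. Substrate: 1 mM L-glutamine solution; buffer 45 mM KH2PO4, pH 8.2.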
POLK inh = inhibitors of human DNA polymerase kappa; AID 588579; Potency, µM (doses to about 107 µM), inactives show top-dose activity, negative = inhibition, most hits filed as inhibitors; 0.53% of 400,000 active; purified Pol kappa, fluorescent DNA synthesis assay, 10 min; also: % is scaled to controls: 0 for no effect and ±100 for the full control effect
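50 nM final substrate added after 15 min RT preincubation of 10 nM Pol kappa with compound; fluorescence read at 0 and 10 min.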
Pol iota inh = blocks human DNA polymerase iota activity; Potency, µM (titrated, usually from 115 µM), inactives show at the top dose activity, negative = inhibition, most hits filed as inhibitors; Q9UNA4; 1% of 390,000 active; Pol iota fluorescent replication assay, 10 min; AID 588590
Target sequence (Q9UNA4 whole entry, looked up): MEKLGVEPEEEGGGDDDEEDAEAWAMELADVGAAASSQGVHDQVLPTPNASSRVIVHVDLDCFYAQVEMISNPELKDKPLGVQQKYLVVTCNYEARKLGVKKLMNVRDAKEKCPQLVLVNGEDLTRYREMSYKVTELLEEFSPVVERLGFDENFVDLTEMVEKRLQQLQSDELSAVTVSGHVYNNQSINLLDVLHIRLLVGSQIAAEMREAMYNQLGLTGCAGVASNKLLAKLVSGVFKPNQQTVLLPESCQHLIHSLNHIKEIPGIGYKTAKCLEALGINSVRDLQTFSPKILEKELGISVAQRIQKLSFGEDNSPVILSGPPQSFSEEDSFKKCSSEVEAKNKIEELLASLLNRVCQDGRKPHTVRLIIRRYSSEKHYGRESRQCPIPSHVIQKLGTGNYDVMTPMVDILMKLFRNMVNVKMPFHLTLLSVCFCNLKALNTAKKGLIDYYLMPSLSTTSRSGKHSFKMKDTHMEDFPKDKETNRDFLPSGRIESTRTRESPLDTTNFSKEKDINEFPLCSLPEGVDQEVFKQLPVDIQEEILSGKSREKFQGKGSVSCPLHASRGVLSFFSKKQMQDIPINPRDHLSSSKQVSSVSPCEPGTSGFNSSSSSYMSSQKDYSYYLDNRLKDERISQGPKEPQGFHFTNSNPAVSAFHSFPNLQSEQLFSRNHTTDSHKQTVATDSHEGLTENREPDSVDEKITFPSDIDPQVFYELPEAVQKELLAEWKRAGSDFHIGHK
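Pol iota at 10 nM preincubated 15 min with compounds at room temperature; reaction started with fluorescent substrate, 50 nM final. Fluorescence read kinetically at 0 and 10 min; buffer-only wells as negative control.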
Numbers without * were called inactive; ? = inconclusive; . = not tested or not shown; [ ] = remark or other dose. Shown are actives, neighbours in structure and some others; about 2.4% of the full set was active somewhere. Calls follow the shape of the dose curve; as a rule, active = well fitted curve in the direction sought with a large enough effect; inconclusive = small, poorly fitted or top-dose-only effect, or another doubt; inactive = no such curve, though single readings can be large; an effect the other way counts as inactive or inconclusive. Potency is read from the fitted curve at half-maximal effect.

SMILES | APEX1 inh | Pol eta inh | POLB inh | GLS inhibitor | POLK inh | Pol iota inh
COC(=O)C1=C(N)Oc2cc(C)n(CC3CCCO3)c(=O)c2C1c1ccc(Cl)c(Cl)c1 (stereo unspecified) | 4.7% | -14.5% | -1.0% | -2.6% | -9.2% | -14.2%
CCS(=O)(=O)N1Cc2ccccc2CC1C(=O)N1CCN(c2ccccc2)CC1 (stereo unspecified) | -7.5% | 15.8µM* | 35.5µM* | 21.8% | ? | ?
COC(=O)c1sc2nc(C)cc(C)c2c1N | -3.1% | -8.4% | 1.2% | 8.1% | -1.9% | 3.0%
N#Cc1c(Nc2ccccc2)c(/C=N/NCCO)c[nH]c1=O | 1.8% | 8.5% | 3.7% | -24.9% | -4.5% | 14.6%
COc1ccccc1NC(=O)c1c(NCc2ccc(C)o2)sc2c1CCCCC2 | . | ? | ? | -6.1% | -13.6%[60.1 µM] | ?
COc1cc(N)c(C(=O)c2nccc3cc(OC)c(OC)cc23)cc1OC | 0.9% | 11.0% | 43.8% | -2.0% | 2.7% | 234.0%
CC(C)C(=O)Nc1ccc(-c2ccc3nncn3n2)cc1 | -1.0% | -2.0% | ? | 0.4% | -9.7% | 16.2%
CCc1ccc2c(c1)c(=O)c(C(=O)c1ccccc1)cn2CC(=O)Nc1ccc(C)c(Cl)c1 | . | ? | 2.82µM* | -4.8% | -18.9% | -2.2%
O=c1cc(-c2ccc(O)c(O)c2)oc2ccccc12 | 10.3% | . | . | . | 14.1µM* | .
Clc1ccc(CNc2ccccc2NCc2ccc(Cl)nc2)cn1 | 4.1% | -16.3% | -9.6% | 12.6µM* | 1.2% | 96.9%
Cc1nnc(SCC(=O)Nc2sccc2C#N)n1Cc1ccccc1 | ? | -62.7% | 35.5µM* | -7.7% | ? | 20µM*
Cc1ccc(NC(=O)Nc2ccc3c(c2)CCC3)cc1 | 27.9% | 1.2% | ? | -2.4% | -15.7% | -16.9%
COc1ccc(CCNC(=O)c2nnn(CC(=O)Nc3ccccc3C)c2N)cc1OC | -1.3% | ? | 20µM* | 2.1% | -11.1% | ?
COc1ccc(S(=O)(=O)N2CCC(n3cnc4ccccc43)CC2)cc1 | 2.0% | -5.0% | 43.2% | -6.5% | -12.4% | -15.8%
CNC(=O)C(=O)NCC(c1ccc2c(c1)OCO2)N1CCOCC1 (stereo unspecified) | . | -14.2% | 0.2% | -0.5% | -2.6%[60.1 µM] | 22.4%
O=C(NCCCn1ccnc1)C(=O)NCC1OCCN1S(=O)(=O)c1ccc(Cl)cc1 (stereo unspecified) | -0.8% | -16.5% | -23.2% | 2.8% | 1.9% | 16.1%
O=C(O)c1cc(-c2ccc(/C=N/N3C(=O)C4C5C=CC(CC5)C4C3=O)o2)ccc1Cl (stereo unspecified) | -4.5% | 50.1µM* | -22.1% | 5.5% | -17.8% | 7.2%
Cc1ccc(S(=O)(=O)O)c(C)c1N1CCCC1=O | -3.1% | -17.2% | 33.8% | -1.6% | 3.5% | 2.0%
CSc1nsc(/C=C/Nc2ccc(F)cc2F)c1C#N | -11.2% | 4.5% | -8.1% | ? | -22.3% | 118.8%
Cc1ccc(/C=C2\SC(=S)N(CC3CCCO3)C2=O)o1 (stereo unspecified) | -10.0% | ? | 20µM* | ? | ? | ?
CC1Cc2ccccc2N1S(=O)(=O)c1cccc(C(=O)N2CC(=O)Nc3ccccc32)c1 (stereo unspecified) | 6.2% | -13.8% | 39.8µM* | 1.7% | -14.2% | 10.7%
CN1C=CC(=C2C=CN(C)C=C2)C=C1 | 26.7% | . | . | . | 13.2%[60.1 µM] | .
COc1cc2ccc(=O)oc2c(OC)c1OC | -6.7% | . | . | . | -1.1%[60.1 µM] | .
CC[N+](C)(C)c1ccc(/C=C/c2ccncc2)cc1 | . | . | . | . | -42.5% | 79.4µM*
COc1cc2c(C#N)c(N3CCCCC3)nc(N)c2c(N)n1 | -6.9% | ? | 9.7% | 7.5% | -9.9% | ?
SMILES | APEX1 inh | Pol eta inh | POLB inh | GLS inhibitor | POLK inh | Pol iota inh
O=C(Oc1coc(CSc2nnc(NC(=O)C3CC3)s2)cc1=O)c1c(F)cccc1F | ? | ? | 20µM* | 23.4% | -42.7% | ?
O=C1N/C(=C\c2ccc(O)cc2)C(=O)c2ccccc21 | ? | 25.1µM* | 2.0% | -4.0% | -17.4% | 20µM*
CCc1ccc(C(=O)c2cn(CC(=O)Nc3ccc4c(c3)OCO4)c3ccc(Cl)cc3c2=O)cc1 | . | -8.6% | 1.7% | 0.8% | -5.8% | 44.4%
COc1ccc2c(c1)CCc1sc(NC(=O)c3ccc(Br)cc3)nc1-2 | . | -15.0% | -18.3% | -1.1% | -1.3%[60.1 µM] | 27.4%
CN(C)c1ccc(/C=C2\C(=N)N3N=C(CC(=O)N4CCCC4)SC3=NC2=O)cc1Br | -15.7% | -4.6% | -18.7% | 10.9% | ? | 79.4µM*
Cc1ccc(C)c(NS(=O)(=O)c2ccc3[nH]c(=O)oc3c2)c1 | -1.3% | 31.6µM* | 31.6µM* | 6.1% | ? | ?
O=C(Cn1ncc(Cl)c(Cl)c1=O)N1CCN(Cc2ccccc2)CC1 | 8.5% | ? | 28.2µM* | -4.2% | 0.0% | 35.5µM*
CC(C)CCOc1ccc(C(=O)Nc2sc3c(c2C#N)CCCCC3)cc1 | . | 8.2% | 6.8% | -1.7% | 89.1µM* | -82.9%
O=[N+]([O-])c1ccc(CSc2nnc3ccccn23)cc1 | -2.8% | -4.7% | 0.8% | -1.9% | -3.0% | 10.9%
O=C(O)c1ccc(COc2ccc3ccccc3c2)o1 | ? | 1.0% | 6.9% | -1.5% | 4.1% | ?
COc1ccccc1N1CCN(C(=O)CN(Cc2ccccc2)S(C)(=O)=O)CC1 | -2.1% | -1.0% | -1.8% | 16.2% | -5.4% | 2.0%
O=C(CCC(=O)N1CCN(c2ccccn2)CC1)c1ccc(Cl)s1 | -7.0% | 14.1µM* | . | -0.6% | 0.0% | ?
O=C(CSc1nn(-c2ccc(F)cc2)c(=S)s1)NC(=O)NCc1ccco1 | ? | 2.3% | 44.7µM* | -2.7% | -3.5% | ?
O=C(c1cnn2c(C(F)F)cc(C3CC3)nc12)N1CCCC1 | 7.9% | -3.6% | 16.2% | 4.9% | -8.8% | 8.0%
COc1ccc(OCC(=O)OC(C)CN2CCOCC2)cc1 (stereo unspecified) | -0.1% | -13.1% | -19.5% | 5.0% | -4.7% | 2.3%
O=C(CN1C(=O)NC2(CCCC2)C1=O)N1CCN(c2ccccc2O)CC1 | 41.6% | -0.1% | . | 3.16µM* | -16.1% | 24.4%
Cc1ccc(C(=O)N/N=C\C2CC=CCC2)cc1[N+](=O)[O-] (stereo unspecified) | 2.6% | 89.1µM* | 29.5% | -0.6% | 1.1% | 28.9%
O=C1CC(c2ccccc2)Sc2nc3ccccc3n21 (stereo unspecified) | -1.7% | -18.2% | -2.6% | -2.8% | 2.1% | 52.8%
O=C(CSc1ccsc1[N+](=O)[O-])N1CCCCCC1 | -0.5% | -10.0% | ? | -0.1% | -9.7% | ?
COc1ccccc1CNC(=O)C1CC2Cn3c(nc4cc(Cl)c(Cl)cc43)C2N1C (stereo unspecified) | . | -6.8% | . | 1.3% | 2.8% | -27.5%
COc1cc(C(=O)n2nc(C)cc2C)cc(OC)c1OC | -0.3% | -15.5% | 12.3% | -1.1% | -3.7% | 8.7%
Cc1ccc(S(=O)(=O)N(C)C(=O)NC(=O)NS(=O)(=O)c2ccccc2)cc1 | -2.3% | 7.0% | 9.7% | 9.8% | -2.2% | 17.5%
O=C(c1ccc(-c2ccccc2Cl)o1)N1CCN(S(=O)(=O)c2cccs2)CC1 | -6.8% | -4.0% | . | 13.2% | -13.2% | 0.8%
CC(C)c1ccc(/C=N/NC(=O)c2cc(-c3cccc([N+](=O)[O-])c3)n[nH]2)cc1 | 9.9% | ? | 22.4µM* | -7.2% | -18.4% | ?
CC(=O)Nc1cccc(C(=O)/C=C/c2ccc(N(C)C)cc2)c1 | -6.0% | ? | 50.1µM* | -4.7% | ? | 22.4µM*
